Measured values from PubChem BioAssay AID1159580 (chemical genetic matrix, 2015).
About 2,000 (36%) of roughly 5,500 compounds were called active. Roughly 18% stayed inconclusive and do not appear here. Rule as the data show it: active = normalized growth mostly below about 0.91 (no sharp cut-off); inconclusive = no clear call, values can overlap the other calls; inactive = mostly above about 0.92. Some of the results follow.

Assay: chemical genetic growth profiling, strain panel (AID 1159580);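 also: tested at 20 µM; growth read once vehicle control cultures reached saturation at 30 °C; 1 = growth at the plate median or of vehicle wells; lower values mean less growth of the strain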
Conditions: growth OD

Measured: normalized growth

O=c1cccc2n1C[C@H]1CNCC2C1
inactive: S. cerevisiae deletion strains, locus YJR043C, strain POL32, stronger effect = lower value 1.01 | S. cerevisiae deletion strains, locus YJR066W, strain TOR1, stronger effect = lower value 0.988 | S. cerevisiae deletion strains, locus YKL009W, strain mrt4, stronger effect = lower value 1.02 | S. cerevisiae deletion strains, locus YKL068W, stronger effect = lower value 0.98 | S. cerevisiae deletion strains, locus YKL085W, strain MDH1 (second series), stronger effect = lower value 1 | S. cerevisiae deletion strains, locus YKL085W, strain MDH1, stronger effect = lower value 1 | S. cerevisiae deletion strains, locus YKL160W, strain elf1, stronger effect = lower value 0.984 | S. cerevisiae deletion strains, locus YKR001C, strain vps1, stronger effect = lower value 0.964 | S. cerevisiae deletion strains, locus YKR026C, strain gcn3, stronger effect = lower value 0.994 | S. cerevisiae deletion strains, locus YKR091W, strain srl3, stronger effect = lower value 1.01 | S. cerevisiae deletion strains, locus YLL001W, strain dnm1, stronger effect = lower value 0.95 | S. cerevisiae deletion strains, locus YLL026W, stronger effect = lower value 1.01 | S. cerevisiae deletion strains, locus YLL041C, strain sdh2, stronger effect = lower value 0.998 | S. cerevisiae deletion strains, locus YLR027C, strain aat2, stronger effect = lower value 1 | S. cerevisiae deletion strains, locus YLR039C, strain RIC1, stronger effect = lower value 1.01 | S. cerevisiae deletion strains, locus YLR058C, strain SHM2, stronger effect = lower value 1.01 | S. cerevisiae deletion strains, locus YLR102C, strain apc9, stronger effect = lower value 0.985 | S. cerevisiae deletion strains, locus YLR113W, strain HOG1, stronger effect = lower value 0.979 | S. cerevisiae deletion strains, locus YLR221C, strain rsa3, stronger effect = lower value 0.971 | S. cerevisiae deletion strains, locus YLR258W, strain gsy2, stronger effect = lower value 0.982 | S. cerevisiae deletion strains, locus YLR262C, strain YPT6 (second series), stronger effect = lower value 0.998 | S. cerevisiae deletion strains, locus YLR262C, strain YPT6, stronger effect = lower value 1.01 | S. cerevisiae deletion strains, locus YLR268W, strain sec22, stronger effect = lower value 0.971 | S. cerevisiae deletion strains, locus YLR320W, strain mms22, stronger effect = lower value 0.974 | S. cerevisiae deletion strains, locus YLR330W, strain CHS5, stronger effect = lower value 0.989 | S. cerevisiae deletion strains, locus YLR342W, strain FKS1 (second series), stronger effect = lower value 1.04 | S. cerevisiae deletion strains, locus YLR342W, strain FKS1, stronger effect = lower value 1.01 | S. cerevisiae deletion strains, locus YLR357W, strain rsc2, stronger effect = lower value 1.09 | S. cerevisiae deletion strains, locus YLR370C, strain arc18, stronger effect = lower value 0.99 | S. cerevisiae deletion strains, locus YLR371W, strain rom2, stronger effect = lower value 0.976 | S. cerevisiae deletion strains, locus YLR384C, strain iki3, stronger effect = lower value 1 | S. cerevisiae deletion strains, locus YLR418C, strain cdc73, stronger effect = lower value 1.03 | S. cerevisiae deletion strains, locus YML016C, strain PPZ1, stronger effect = lower value 1.01 | S. cerevisiae deletion strains, locus YML032C, strain rad52, stronger effect = lower value 1.01 | S. cerevisiae deletion strains, locus YML120C, strain ndi1, stronger effect = lower value 0.993 | S. cerevisiae deletion strains, locus YML124C, strain tub3, stronger effect = lower value 0.995 | S. cerevisiae deletion strains, locus YMR058W, strain fet3, stronger effect = lower value 1.01 | S. cerevisiae deletion strains, locus YMR078C, strain ctf18, stronger effect = lower value 0.984 | S. cerevisiae deletion strains, locus YMR125W, strain sto1, stronger effect = lower value 0.992 | S. cerevisiae deletion strains, locus YMR129W, stronger effect = lower value 1 | S. cerevisiae deletion strains, locus YMR205C, strain PFK2, stronger effect = lower value 0.994 | S. cerevisiae deletion strains, locus YMR223W, strain ubp8, stronger effect = lower value 1.01 | S. cerevisiae deletion strains, locus YMR231W, strain pep5, stronger effect = lower value 1.01 | S. cerevisiae deletion strains, locus YMR263W, strain SAP30, stronger effect = lower value 1 | S. cerevisiae deletion strains, locus YMR307W, strain GAS1, stronger effect = lower value 1.07 | S. cerevisiae deletion strains, locus YNL067W, strain RPL9B, stronger effect = lower value 1.01 | S. cerevisiae deletion strains, locus YNL071W, strain lat1, stronger effect = lower value 1.01 | S. cerevisiae deletion strains, locus YNL153C, strain GIM3, stronger effect = lower value 1.03 | S. cerevisiae deletion strains, locus YNL183C, strain NPR1, stronger effect = lower value 0.987 | S. cerevisiae deletion strains, locus YNL209W, strain ssb2, stronger effect = lower value 1.01 | S. cerevisiae deletion strains, locus YNL233W, strain BNI4, stronger effect = lower value 1.03 | S. cerevisiae deletion strains, locus YNL248C, strain rpa49, stronger effect = lower value 1.09 | S. cerevisiae deletion strains, locus YNL250W, strain rad50, stronger effect = lower value 0.929 | S. cerevisiae deletion strains, locus YNL271C, strain bni1, stronger effect = lower value 0.988 | S. cerevisiae deletion strains, locus YNL298W, strain CLA4, stronger effect = lower value 1.01 | S. cerevisiae deletion strains, locus YNL307C, strain MCK1, stronger effect = lower value 0.983 | S. cerevisiae deletion strains, locus YNL322C, strain KRE1 (second series), stronger effect = lower value 1 | S. cerevisiae deletion strains, locus YNR049C, strain mso1, stronger effect = lower value 1 | S. cerevisiae deletion strains, locus YNR052C, strain pop2, stronger effect = lower value 1.01 | S. cerevisiae deletion strains, locus YOL006C, strain TOP1, stronger effect = lower value 1.02 | S. cerevisiae deletion strains, locus YOL012C, strain htz1 1.03 | S. cerevisiae deletion strains, locus YOL147C, strain pex11, stronger effect = lower value 0.998 | S. cerevisiae deletion strains, locus YOR001W, strain rrp6, stronger effect = lower value 0.987 | S. cerevisiae deletion strains, locus YOR061W, strain CKA2, stronger effect = lower value 1.01 | S. cerevisiae deletion strains, locus YOR069W, strain VPS5, stronger effect = lower value 0.999 | S. cerevisiae deletion strains, locus YOR070C, strain gyp1, stronger effect = lower value 0.998 | S. cerevisiae deletion strains, locus YOR080W, strain dia2, stronger effect = lower value 1 | S. cerevisiae deletion strains, locus YOR083W, strain WHI5, stronger effect = lower value 0.991 | S. cerevisiae deletion strains, locus YOR106W, strain vam3, stronger effect = lower value 1.01 | S. cerevisiae deletion strains, locus YOR136W, strain idh2, stronger effect = lower value 0.994 | S. cerevisiae deletion strains, locus YOR144C, strain elg1, stronger effect = lower value 1 | S. cerevisiae deletion strains, locus YOR184W, strain ser1, stronger effect = lower value 0.996 | S. cerevisiae deletion strains, locus YOR231W, strain MKK1, stronger effect = lower value 1.02 | S. cerevisiae deletion strains, locus YOR265W, strain rbl2, stronger effect = lower value 1.01 | S. cerevisiae deletion strains, locus YOR270C, strain vph1, stronger effect = lower value 1.05 | S. cerevisiae deletion strains, locus YOR290C, strain snf2, stronger effect = lower value 0.958 | S. cerevisiae deletion strains, locus YOR316C, strain cot1, stronger effect = lower value 0.994 | S. cerevisiae deletion strains, locus YPL051W, strain arl3, stronger effect = lower value 1 | S. cerevisiae deletion strains, locus YPL078C, strain atp4, stronger effect = lower value 0.997 | S. cerevisiae deletion strains, locus YPL106C, strain sse1, stronger effect = lower value 0.957 | S. cerevisiae deletion strains, locus YPL240C, strain hsp82, stronger effect = lower value 0.993 | S. cerevisiae deletion strains, locus YPL241C, strain CIN2, stronger effect = lower value 1 | S. cerevisiae deletion strains, locus YPL256C, strain CLN2, stronger effect = lower value 1.07 | S. cerevisiae deletion strains, locus YPR119W, strain clb2, stronger effect = lower value 0.981 | S. cerevisiae deletion strains, locus YPR141C, strain kar3, stronger effect = lower value 0.982 | S. cerevisiae deletion strains, locus YPR163C, strain tif3, stronger effect = lower value 0.993 | S. cerevisiae deletion strains, locus YPR167C, strain met16, stronger effect = lower value 0.98 | S. cerevisiae deletion strains, strain wtn01, stronger effect = lower value 0.958 | S. cerevisiae strains, strain wild type, stronger effect = lower value 1.01
